Measurements reported in PubChem BioAssay (NCI).
This is part of a sample that, as a whole, favours compounds with a hit. Of some 83,000 tested, about 20% had one in any assay.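 Negative percent growth values reflect cell death: -40 means 40% of the cells present at the start died, and -100 means all died.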 Values without a mark were called inactive. The source made the active and inactive calls. The calls were made as follows: active = growth percent below 10; inactive = the rest.

Key:
Assay in all cases: NCI-60 one-dose screen, 48 h (100 = growth as untreated, 0 = no growth, -100 = all killed)
Details in all cases: 10 µM unless noted
NCI-H23 lung = test system: NCI-H23 lung
NCI-H226 lung = test system: NCI-H226 lung
NCI-H322M lung = test system: NCI-H322M lung
HOP-62 NSCLC = test system: HOP-62 NSCLC
NCI-H460 lung = test system: NCI-H460 lung
HOP-92 NSCLC = test system: HOP-92 NSCLC
NCI-H522 lung = test system: NCI-H522 lung
A549/ATCC NSCLC = test system: A549/ATCC NSCLC
786-0 renal = test system: 786-0 renal
COLO 205 colon = test system: COLO 205 colon
DU-145 prostate = test system: DU-145 prostate
K-562 leukemia = test system: K-562 leukemia
MALME-3M melanoma = test system: MALME-3M melanoma
MDA-MB-231 breast = test system: MDA-MB-231 breast
RXF 393 renal = test system: RXF 393 renal
SF-268 CNS = test system: SF-268 CNS
SF-295 CNS = test system: SF-295 CNS
SF-539 CNS = test system: SF-539 CNS
UACC-257 melanoma = test system: UACC-257 melanoma
M14 melanoma = test system: M14 melanoma

Structure (SMILES) | growth (NCI-H23 lung) | growth (NCI-H226 lung) | growth (NCI-H322M lung) | growth (HOP-62 NSCLC) | growth (NCI-H460 lung) | growth (HOP-92 NSCLC) | growth (NCI-H522 lung) | growth (A549/ATCC NSCLC) | growth (786-0 renal) | growth (COLO 205 colon) | growth (DU-145 prostate) | growth (K-562 leukemia) | growth (MALME-3M melanoma) | growth (MDA-MB-231 breast) | growth (RXF 393 renal) | growth (SF-268 CNS) | growth (SF-295 CNS) | growth (SF-539 CNS) | growth (UACC-257 melanoma) | growth (M14 melanoma)
C=C(C)C1CCC2(C(=O)O)CCC3(C)C(CCC4C5(C)CCC(OC(=O)NCc6ccccc6)C(C)(C)C5CCC43C)C12 (stereo not given) | 32.3% | 44.8% | 59.3% | 48.4% | 29.4% | -4.47% (active) | -6.51% (active) | 26.7% | 44.8% | 13.7% | 56.2% | 28.5% | 72.1% | 53.6% | 60.2% | 65.4% | 41.9% | 53.5% | 29.3% | 45.6%
Cc1cc(C)c(S(=O)(=O)/N=c2/n(-c3ccccc3)nc3n2CCN3C2=NCCN2)c(C)c1 | 86.7% | 89% | 87.1% | 86.8% | 71.8% | 63.9% | 103% | 79.9% | 89.1% | -28.9% (active) | 98% | 38.9% | 50.7% | 67.7% | 54.9% | 81.4% | 95.8% | 88.8% | 92% | 98.9%
Cn1c(=O)c(C#N)c(-c2ccco2)n2c(S(=O)(=O)Cc3ccccc3)nnc12 | 94.3% | 122% | 89.1% | 104% | 79.9% | 92.8% | 81.2% | 92.8% | 81.1% | 111% | 77% | 100% | 63.6% | 126% | 91% | 104% | 112% | 101% | 8.93% (active) | 57.6%
O=C1Nc2ccccc2/C1=C/C(=O)c1ccc(N2CCCCC2)cc1 | 75.7% | 86.7% | 96.6% | 102% | 77.9% | 56.7% | 61.7% | 95.1% | 98.7% | 74.6% | 66.8% | 68.2% | 69.8% | 82.1% | 77% | 71.7% | 103% | 79.3% | 97.7% | 107%
O=C(Nc1cccc(F)c1)c1cc(=O)[nH]c2cc(Br)ccc12 | 72.5% | 54.7% | 53.8% | 50.9% | 21.9% | 47.4% | 23.9% | 40.3% | 69.7% | 20.4% | 74.2% | 21.3% | 52.8% | 72.2% | 56.1% | 60.8% | 38.9% | 47.6% | 57% | 29.5%
O=C1CN(Cc2ccc(C(=O)NO)cc2)C(=O)[C@@H](Cc2ccccc2)N1 | 100% | 104% | 102% | 102% | 103% | 102% | 98.2% | 96.4% | 95.8% | 114% | 111% | 98% | 94% | 102% | 112% | 99.7% | 99.3% | 99.7% | 93.2% | 107%
CCN=C1C=CC(=C(c2ccc(N(CC)CC)cc2)c2ccc(N(CC)CC)cc2)c2ccccc21 | -53.5% (active) | -58.3% (active) | -38.9% (active) | -71.8% (active) | -72% (active) | -72.8% (active) | -65.5% (active) | -59.8% (active) | -64.3% (active) | -90.7% (active) | -96.5% (active) | -13.6% (active) | -82.6% (active) | -8.34% (active) | -74.4% (active) | -18.6% (active) | -80.9% (active) | -82.9% (active) | -69.9% (active) | -67% (active)
CCCCCCCCCN(CCCCCCCCC)C(C)C(=O)c1ccc2cc(Br)c3ccccc3c2c1 (stereo not given) | 77.6% | 102% | 116% | 95.6% | 110% | 72.8% | 96.5% | 86.1% | 90.4% | 81.9% | 88.6% | 39.2% | 118% | 68.9% | 99.4% | 87.1% | 100% | 81.2% | 98.7% | 55.7%
O=C(O)CSCc1nnc2n(Cc3ccccc3)c(=O)c3c4c(sc3n12)CCCC4 | 90.8% | 87.2% | 101% | 139% | 111% | 74.5% | 63.7% | 93.7% | 132% | 88.2% | 114% | 78.6% | 112% | 83.5% | 88.5% | 112% | 57.9% | 101% | 104% | 158%
CCOC(=O)c1nn(C2CCCCO2)c2ccc(NC(=O)Cn3nnc4ccccc43)cc12 (stereo not given) | 102% | 109% | 96.9% | 98.8% | 100% | 111% | 102% | 102% | 90.9% | 120% | 104% | 91.3% | 105% | 96.4% | 125% | 101% | 99.3% | 100% | 100% | 102%
C=C(C)[C@@H]1CC[C@]2(COCCCN)CC[C@]3(C)[C@H](CC[C@@H]4[C@@](C)(CCCNCCCN)[C@H](C(=C)C)CC[C@]43C)[C@@H]12 | -53.5% [100 µM] (active) | -41.6% [100 µM] (active) | -76.2% [100 µM] (active) | -47.7% [100 µM] (active) | -74.7% [100 µM] (active) | -69.5% [100 µM] (active) | -49.8% [100 µM] (active) | -55.7% [100 µM] (active) | -49.7% [100 µM] (active) | -50.3% [100 µM] (active) | -83.4% [100 µM] (active) | -34.1% [100 µM] (active) | -58.2% [100 µM] (active) | -63.8% [100 µM] (active) | -48.6% [100 µM] (active) | -58.7% [100 µM] (active) | -52.7% [100 µM] (active) | -62.2% [100 µM] (active) | -74.1% [100 µM] (active) | -35.4% [100 µM] (active)
N#Cc1ccc(-c2ccc(COc3ccc(CC4SC(=O)NC4=O)cc3)cc2)cc1 (stereo not given) | 50.7% | 86.5% | 89.7% | 67.1% | 69.5% | 66.8% | 43.8% | 48.1% | 83% | 103% | 92.6% | 28.3% | 59.5% | 71.2% | 97.5% | 63.6% | 50.3% | 65.5% | 84.9% | 73.4%
COc1cc(NN=C(c2ccc(O)cc2)c2ccc(O)cc2)c([N+](=O)[O-])cc1[N+](=O)[O-] | 5.6% (active) | 110% | 94.3% | -1.66% (active) | 1.73% (active) | 70.2% | -49.9% (active) | -5.34% (active) | -29.5% (active) | 12.7% | 90.5% | 109% | 120% | 91.9% | -34.4% (active) | 72.3% | 112% | 5.64% (active) | -14.4% (active) | -15.9% (active)
COc1ccc(C=C2c3ccccc3-c3ccccc32)cc1 | 67.6% | 68.6% | 72.2% | 55.2% | 30.6% | 67.3% | 13.7% | 52.2% | 58.5% | 29.6% | 84.6% | 18.8% | 63.5% | 59.2% | 54.5% | 53.8% | 31.7% | 43.7% | 52.3% | 30%
